HepG2 tox: HepG2 cytotoxicity, counter-screen for TGF-b inhibitors; HepG2 CAGA-GFP viability, ATP luminescence, 18 h; Potency, µM (doses to about 46.1 µM), hits mostly cytotoxic; 410,000 tested, 0.76% active; AID 588856
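CellTiter-Glo luminescence gave cytotoxicity after 18 hours at 37 degrees C. The cells were HepG2 CAGA-GFP in 1% FBS DMEM, stimulated with 500 pg/mL TGF-beta after compound addition. %Activity was normalised to no-cell wells (complete cell-killing) and DMSO (no toxicity), and curves were fitted and classified.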
TGFb inhibitor: inhibitors of TGF-b signaling; 410,000 tested, 1.2% active; HepG2 CAGA-GFP TGF-b/SMAD3 reporter, GFP fluorescence, 18 h; TGF-beta stimulated, 500 pg/mL final; AID 588855; Potency, µM (highest dose often 46.1 µM), usual class: inhibitors; further: nearly all actives have a fitted effect of over 65% in size
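First, reporter cells (HEPG2 CAGA-GFP) rested 2 h at 37 degrees C. Next, compounds were pinned in and TGF-beta added to 500 pg/mL final. After 18 h, GFP was imaged per cell and summed per well.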
VP16 counter: inhibits Gal4-VP16 luciferase reporter, ROR gamma counter-screen; Drosophila S2 Gal4-VP16 UAS-luciferase, luminescence, 20 h; Potency, µM (titrated, usually from 53.6 µM), hits mostly inhibitors; 310,000 tested, 3.5% active; AID 2546;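 further: Gal4-VP16 expression switched on by copper sulfate through the metallothionein promoter; nearly all actives have a fitted effect of over 50% in size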
ATXN2 expr inh: ATXN2 expression inhibition; HEK-293 ATXN2-luciferase reporter, luminescence, 24 h; Potency, µM (series often up to 57 µM), most hits filed as inhibitors; 360,000 tested, 0.72% active; further: nearly all actives have a fitted effect of over 55% in size
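ATXN2-luciferase reporter cells (luciferase flanked by upstream and downstream ATXN2 gene portions) were treated 24 h at 37 °C with compounds at up to 57 uM. SteadyGlo luminescence gave expression; GF-AFC fluorescence gave viability.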
RORg inh: ROR gamma (mouse) transcription inhibition; P51450; Drosophila S2 Gal4-RORgamma UAS-luciferase reporter, 20 h; Potency, µM (highest dose often 53.6 µM), usual class: inhibitors; 310,000 tested, 5.4% active; AID 2551; further: nearly all actives have a fitted effect of over 60% in size
Target sequence (P51450 whole entry, looked up, the tested form may be a part): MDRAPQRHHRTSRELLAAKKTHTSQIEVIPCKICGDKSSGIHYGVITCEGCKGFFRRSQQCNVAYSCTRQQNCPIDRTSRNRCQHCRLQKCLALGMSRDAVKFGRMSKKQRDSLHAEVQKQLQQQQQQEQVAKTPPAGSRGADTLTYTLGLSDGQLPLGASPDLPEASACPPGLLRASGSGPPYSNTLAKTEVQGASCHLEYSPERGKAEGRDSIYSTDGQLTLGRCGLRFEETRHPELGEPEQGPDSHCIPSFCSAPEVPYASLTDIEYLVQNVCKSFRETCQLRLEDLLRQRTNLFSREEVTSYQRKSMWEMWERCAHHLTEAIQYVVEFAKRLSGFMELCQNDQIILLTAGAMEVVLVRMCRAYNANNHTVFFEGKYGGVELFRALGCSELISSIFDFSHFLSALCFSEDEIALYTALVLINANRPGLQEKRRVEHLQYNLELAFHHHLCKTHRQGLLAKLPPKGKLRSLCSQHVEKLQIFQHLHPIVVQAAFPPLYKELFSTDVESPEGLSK
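A Gal4/UAS one-hybrid system in insect cells: metallothionein-promoter Gal4–ROR gamma fusion plus Photinus luciferase reporter. Copper sulfate 700 uM final, 20 hr ambient incubation, luminescent detection after 10 min with reagent.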
ATXN viability: cell viability loss in ATXN counter-screen; S2 cells (HEK-293 line with an ATXN2-luciferase reporter) viability, CellTiter-Fluor protease fluorescence, 24 h; Potency, µM (series often up to 56.7 µM), usual class: cytotoxic; 400,000 tested, 0.49% active; AID 651635; further: nearly all actives have a fitted effect of over 40% in size
Hits are given with their value; [ ] = remark or other dose. In the library only some 6.3% were active in any assay of this set; here they are far more common. The call rests on the fitted dose curve; in most records, active means well fitted curve in the direction sought with a large enough effect; inconclusive means small, poorly fitted or top-dose-only effect, or another doubt; inactive means no such curve, though single readings can be large; an effect the other way counts as inactive or inconclusive.

Screening O=C(N/N=C/c1cc(Cl)cc([N+](=O)[O-])c1O)c1ccc2c(c1)OCO2 returned HepG2 tox inactive, TGFb inhibitor inactive, VP16 counter 0.891µM, ATXN2 expr inh inconclusive, RORg inh 0.794µM and ATXN viability inconclusive.
`COc1ccc(OC)c(NC(=O)c2cc3cccc(OC)c3oc2=O)c1` gave HepG2 tox inactive, TGFb inhibitor inactive, ATXN2 expr inh inactive and ATXN viability inactive.
Screening C=C(C)CNC(=S)NNC(=O)c1ccncc1 returned HepG2 tox inactive, TGFb inhibitor inactive, VP16 counter inactive, RORg inh inconclusive and ATXN viability inactive.
O=C(NC(=S)Nc1ccccc1)c1ccc(-c2ccccc2)cc1 was read as HepG2 tox inactive, TGFb inhibitor inactive, VP16 counter 4.5µM, ATXN2 expr inh inactive, RORg inh 3.5µM and ATXN viability inactive.
CCCCOc1cccc(-c2cc(C(=O)NNC(=S)NCC)c3ccccc3n2)c1 was read as HepG2 tox inactive, TGFb inhibitor inconclusive, VP16 counter inconclusive, ATXN2 expr inh inactive, RORg inh inactive and ATXN viability inconclusive.
COc1cc(N(C)C)c(OC)cc1/C=C1\Cc2ccccc2C1=O was read as HepG2 tox inactive and TGFb inhibitor inactive.
CC1(C)CC(=O)c2sc(NC(=O)CCS(=O)(=O)c3ccccc3)nc2C1 was read as HepG2 tox inactive, TGFb inhibitor inconclusive, VP16 counter 5.6µM, ATXN2 expr inh inconclusive and RORg inh inconclusive.
For COc1cnc(-c2ccccn2)nc1Oc1ccc(Cl)c2ccccc12 the results were HepG2 tox inactive, TGFb inhibitor inactive, VP16 counter 7.9µM, ATXN2 expr inh inconclusive, RORg inh 1.3µM and ATXN viability inactive.
For CCc1cc(-c2nnn(-c3cc(C(C)C)ccc3C)c2CC)ccc1-c1cn(CCc2c[nH]c3ccccc23)nn1 the results were HepG2 tox inactive, TGFb inhibitor inactive, ATXN2 expr inh inactive and ATXN viability inactive.
`N#C/C(=C1/SCC(c2ccccc2Cl)S1)n1ccnc1` (stereo not drawn) gave VP16 counter inactive and RORg inh inactive[10 µM].
CCOc1ccc(CCN2CN(CC)CNC2=S)cc1OCC was read as HepG2 tox 8.91µM, TGFb inhibitor inactive, VP16 counter inconclusive, ATXN2 expr inh inactive, RORg inh 12.6µM and ATXN viability inactive.
Cc1cc(NC(c2cccnc2)c2ccc3cccnc3c2O)no1 (stereo not drawn) was read as HepG2 tox inactive, TGFb inhibitor inactive, VP16 counter 6.3µM, ATXN2 expr inh 4µM, RORg inh 4µM and ATXN viability inactive.
Screening Cc1cc(C(=O)NC2CCCc3c2cnn3-c2ccc(C(C)(C)C)cc2)nn1C (stereo not drawn) returned HepG2 tox inactive, TGFb inhibitor inconclusive, VP16 counter 11µM, ATXN2 expr inh inactive, RORg inh inconclusive and ATXN viability inactive.
For O=C(N/N=C/c1c[nH]c2ccccc12)c1cc(Br)ccc1O the results were HepG2 tox inactive, TGFb inhibitor inactive, VP16 counter 7.9µM, ATXN2 expr inh inactive, RORg inh 5.6µM and ATXN viability inactive.
Screening Nc1nc(N)c2c(Oc3ccc(F)cc3)cccc2n1 returned HepG2 tox inactive and TGFb inhibitor 13µM.
`COc1ccc(/C=N/Nc2nc(N3CCCC3)nc(N3CCCC3)n2)cc1O` gave HepG2 tox inactive, TGFb inhibitor inactive, VP16 counter inactive, ATXN2 expr inh inactive, RORg inh 11.2µM and ATXN viability inactive.
For C[C@H]1CN([C@@H](C)CO)S(=O)(=O)c2ccc(Br)cc2O[C@H]1CN(C)C(=O)CCN1CCCCC1 the results were HepG2 tox inactive, TGFb inhibitor inactive, ATXN2 expr inh inactive and ATXN viability inactive.
`CC(C)NC[C@@H](C(=O)N1CCN(c2ncnc3c2[C@H](C)C[C@H]3O)CC1)c1ccc(Cl)cc1` gave ATXN2 expr inh 19µM.
For Cc1ccc(CN2CCOc3ccc(CN4CCC(O)(c5cccnc5)CC4)cc3C2)cc1 the results were ATXN viability inactive.
Screening Cc1ccc(-c2[nH]ncc2CNC(C)c2ccccc2)cc1 (stereo not drawn) returned HepG2 tox inactive and TGFb inhibitor inactive.
`Cc1ccc(N2CN(CCc3ccccc3)CNC2=S)cc1` gave HepG2 tox inactive, TGFb inhibitor inactive, VP16 counter 12.6µM, RORg inh 5.01µM and ATXN viability inactive.
COc1ccc(-c2csc(Nc3ncccc3C)n2)cc1 was read as HepG2 tox inactive, TGFb inhibitor inactive, VP16 counter inactive, ATXN2 expr inh inactive, RORg inh inconclusive and ATXN viability inconclusive.
Screening COc1ccc(-c2cnn3c(N)c(S(=O)(=O)C(C)(C)C)cnc23)cc1 returned HepG2 tox inactive, TGFb inhibitor inactive, VP16 counter inconclusive, ATXN2 expr inh inactive, RORg inh 11µM and ATXN viability inactive.
For CC1(C)OC2CC3C4CC(F)C5=CC(=O)CC[C@@]5(C)C4C(O)C[C@@]3(C)[C@]2(C(=O)CO)O1 (stereo partly drawn) the results were VP16 counter inactive and RORg inh inactive.
Screening COc1cccc(OCC(=O)NNC(=O)C(=O)Nc2ccc(OC)cc2OC)c1 returned HepG2 tox inactive, TGFb inhibitor inactive, VP16 counter inactive, ATXN2 expr inh inactive, RORg inh inactive and ATXN viability inactive.
Screening COc1cc(C(=O)NCCc2sc(-c3ccc(C)cc3)nc2C)cc(OC)c1OC returned HepG2 tox inactive, TGFb inhibitor inactive, ATXN2 expr inh inactive and ATXN viability inactive.
COc1ccccc1CCNc1ncnc2sc(C(=O)N3CCCN(C=O)CC3)c(C)c12 was read as ATXN viability inactive.
O=C(C[n+]1ccccc1Cl)c1ccc(Br)cc1 was read as HepG2 tox inactive and TGFb inhibitor inactive.
`NC(=O)CC(NC(=O)c1ccccc1)c1ccc(N2CCC(Br)CC2)c([N+](=O)[O-])c1` (stereo not drawn) gave HepG2 tox inactive, TGFb inhibitor inactive, VP16 counter 13µM, ATXN2 expr inh inactive, RORg inh inconclusive and ATXN viability inconclusive.
Screening CN1/C(=C/C(=O)C2CC2)C(C)(C)c2ccccc21 returned HepG2 tox inactive, TGFb inhibitor inactive, VP16 counter inconclusive, ATXN2 expr inh inactive, RORg inh inactive and ATXN viability inactive.
CS/C(N)=N/N=C/c1cc(C)ccc1O was read as HepG2 tox inactive, TGFb inhibitor inconclusive, VP16 counter 5µM, ATXN2 expr inh inactive, RORg inh 0.32µM and ATXN viability inactive.

Source: PubChem (National Center for Advancing Translational Sciences (NCATS))
